In PubChem BioAssay (NCI):
This is part of a sample that, as a whole, favours compounds with a hit. Of some 83,000 tested, about 20% had one in any assay.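 Negative percent growth values reflect cell death: -40 means 40% of the cells present at the start died, and -100 means all died.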 Unmarked numbers belong to inactive results. Active and inactive are the calls of the source.

System: MDA-MB-468 breast
Assay: NCI-60 one-dose screen, 48 h (100 = growth as untreated, 0 = no growth, -100 = all killed)
Conditions: 10 µM unless noted
Method: Growth inhibition of the MDA-MB-468 human Breast tumor cell line is measured as a screen for anti-cancer activity. Cells are grown in 96 well plates and exposed to the test compound for 48 hours. Compounds are tested at a single concentration, which is 10^-5 M for most compounds. The reported endpoint is percent growth (GI% or GIPRCNT), where numbers from 0 - 100% represent growth inhibition, and numbers from -100% - 0 represent cell death. For example, a value of 40 represents 60% growth inhibition. A value of 0 means no net growth occurred over the course of the experiment. A value of -40 indicates 40% of cells at the beginning of the experiment died by the end of the experiment. A value of -100 means all cells are dead at the end of the experiment.
NCI-60 Human Tumor Cell Lines Screen was performed using the standard one-dose NCI protocol, which is described in more detail at https://dtp.cancer.gov/discovery_development/nci-60/default.htm.
Compounds with GIPRCNT values below 10 were considered active. Activity score was based on GIPRCNT using the following formula: […]
Score is 0 for GIPRCNT values of 100 or above, 50 for GIPRCNT values of 0, and 100 for GIPRCNT values of -100.

Compound	growth
COC(=O)/C=C/c1cccc2c1C(=O)NC(C)(c1cc3ccccc3oc1=O)N2 (stereo not given)	64.7%
CN(C)c1nc(NCCNS(=O)(=O)c2ccc(C3=Nc4c(N)nc(N)nc4NC(c4ccc(F)cc4)C3)cc2)nc(Nc2ccc(F)cc2)n1 (stereo not given)	-40.7% (active)
Cc1cc(N=C2NC(=O)CS2)n[nH]1	114%
N#Cc1c(-c2cccc3ccccc23)cc(-c2cccc(OCC(=O)O)c2)[nH]c1=O	98.7%
Cc1ccc([C@H]2C(C(=O)c3ccc(Cl)cc3)C3(N[C@@H]2c2ccccc2)C(=O)Nc2ccc(Cl)cc23)cc1 (stereo not given in full)	47.9%
COc1ccc(/C=C/c2nc3ccccc3nc2Nc2cccc(C)c2)cc1	101%
Cc1cccc(-c2nc(Nc3ccc(C)c(S(N)(=O)=O)c3)c3ccccc3n2)c1	13.4%
NS(=O)(=O)c1ccc(NNC(=O)CCC(=O)c2ccccc2)cc1	93.3%
CC(C)CSc1nc(NCCc2c[nH]c3ccccc23)c(C#N)c(-c2ccccc2)n1	20.8%
C#CCOc1cc(N(CC)CC)ccc1C(C(=O)NC(C)(C)C)N(C(=O)C1CCc2cc(F)ccc2O1)c1ccccc1Br (stereo not given)	38.2%
CC1(C)CC[C@]2(C(=O)O)CC[C@]3(C)C(=CCC4[C@@]5(C)C[C@@H](O)[C@@H]6OC(c7ccco7)OC[C@@]6(C)C5CC[C@]43C)C2C1 (stereo not given in full)	8.23% (active)
Cc1cc(=O)oc2cc(OCCCCOc3ccc(/C=C/C(=O)Nc4ccccc4N)cc3)ccc12	34.2%
O=c1cc(-c2ccccc2)oc2cc(OCCCC[P+](c3ccccc3)(c3ccccc3)c3ccccc3)cc(O)c12	-84.9% (active)
COc1cc2c(c(OC)c1OC)C(=O)CC(c1cccc(NC(=O)c3cc([N+](=O)[O-])ccc3Cl)c1)O2 (stereo not given)	-13.7% (active)
O=c1[nH]c2ccccc2cc1CSc1cccc(Nc2nccc(-c3ccc4ccccc4c3)n2)c1	80.4%
Cn1cc(NC(=O)c2cc(NC(=O)c3ccc(/C=C/c4ccccc4)cc3)cn2C)cc1C(=O)NCCCN1CCOCC1	-61.3% (active)
NS(=O)(=O)c1ccc(-n2cc(-c3cccc(NC(=O)c4cc(N5CCOCC5)cc(C(F)(F)F)c4)c3)nn2)cc1	69.4%
O=C1Nc2cc(Cl)ccc2/C1=C/c1cccc(OCc2ccccn2)c1	1.49% (active)
CCOC(=O)C1=C(N)N(c2ccccc2)C2=C(C(=O)CC(C)(C)C2)C1c1ccc(N2CCOCC2)cc1 (stereo not given)	89.6%
CC1CCCCN1CCCNC(=O)N/C(N)=N/c1nc2ccccc2s1 (stereo not given)	11.2%

Compound	growth
CC(=O)Oc1ccccc1C(=O)[Se]CC(=O)Nc1cccc(C(F)(F)F)c1	-88.8% (active)
CC(=O)OC[C@@]1(C)C2CC[C@]3(C)C(CC=C4C5CC(C)(C)CC[C@]5(C(=O)Nc5ccc(C)cc5)CC[C@]43C)[C@@]2(C)C[C@@H](OC(C)=O)[C@@H]1OC(C)=O (stereo not given in full)	8.22% (active)
O=C(O)c1ccc(-c2ccc(/C=N/NC(=O)c3[nH]c4ccc(Br)cc4c3-c3ccccc3)s2)cc1	3.12% (active)
Cc1sc2c(c1C)C(c1ccc(Cl)cc1)=N[C@@H](CC(=O)NCCCCCNC(=O)COc1ccc(C3CCC(=O)NC3=O)cc1)c1nnc(C)n1-2 (stereo not given in full)	-20.8% (active)
C=C1CC[C@@H]2[C@]3(C)COC(c4cn[nH]c4-c4ccccc4)O[C@@H]3CC[C@@]2(C)[C@@H]1C/C=C1/C(=O)OCC1O (stereo not given in full)	-37% (active)
COc1ccc(NC(=O)Cn2c(/C=C/c3cccc([N+](=O)[O-])c3)nc3ccccc3c2=O)cc1	83.6%
COc1cc(-c2nc3ccc(C)cc3[nH]2)ccc1OCc1nnc(-c2ccc(Br)cc2)o1	-34.3% (active)
CC(C)c1ccc2c(N)c(C(=O)Nc3cccc(C(F)(F)F)c3)sc2n1	13.2%
S=c1c2ccccc2nc2n1CCc1c-2[nH]c2ccccc12	47.9%
N#Cc1c(-c2ccc(Cl)cc2)nc2n[nH]c(-c3ccc(Cl)cc3)c2c1-c1cccs1	50.8%
CCOC(=O)c1ccc(Nc2nc(NN)nc(-c3ccc(F)cc3)c2C#N)cc1	119%
Cc1ccc(C(=O)CSc2nc3ccc(C)cc3c(=O)n2-c2ccc(F)cc2)cc1	67.2%
COc1ccc(C(=O)/C=C/c2cccc(Br)c2)cc1S(N)(=O)=O	-53.9% (active)
Cc1ccc(S(=O)(=O)c2nc(S(=O)(=O)c3ccc(C)cc3)c(N3CCN(C)CC3)s2)cc1	-15% (active)
CCCCCCCCc1ccc(C(=O)Nc2ccc(C)cc2C(=O)O)cc1C	92.8%
COc1cc(C2CC(c3cc(OC)c(OC)c(OC)c3)=NN2C(C)=O)ccc1OCc1ccccc1 (stereo not given)	34.2%
COc1ccc(/C=C/c2nc3ccccc3c(=O)n2CC(=O)Nc2ccc(Cl)cc2)cc1	98%
CN(C)CCn1c2ccccc2c2nc3cc(C(F)(F)F)ccc3nc21	35.3%
CN(C)c1ccnc(NCCCSC(c2ccccc2)(c2ccccc2)c2ccccc2)c1	-34.9% (active)
COc1c(F)ccc(C(=O)Nc2ccc3nc(NC(=O)C4CCCN(S(=O)(=O)c5ccc(Br)s5)C4)sc3c2)c1F (stereo not given)	83.7%
